High-throughput results: PubChem, National Center for Advancing Translational Sciences (NCATS)
GLP1R cytotox: qHTS of GLP-1 Receptor Inverse Agonists: Cytotox Screen | 410,000 tested, 0.13% active | Potency, µM (highest dose often 38.3 µM), inactives show at the highest dose activity change, negative = inhibition, hits mostly inhibitors | HEK293 cAMP-luciferase reporter cells, luminescence, 24 h;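 also: loss of luciferase light is scored as toxicity; potency is read from the fitted curve at half-maximal effect; % is scaled to controls: 0 for no effect and ±100 for the full control effect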
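To flag toxic compounds, the library was rerun on cells for 24 hr at 37 deg C and 5% CO2. Viability-linked luminescence was captured 12 min after adding luciferase detection reagent.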
D3 ag: qHTS of D3 Dopamine Receptor Agonist: qHTS | D(3) dopamine receptor (Homo sapiens), P35462 | D3R DiscoveRx beta-arrestin cells, luminescence, 90 min | max activation, % | 410,000 tested, 0.58% active; in the data active = max activation above about 30%; also: 0% is about no effect
Target sequence (P35462 whole entry, looked up): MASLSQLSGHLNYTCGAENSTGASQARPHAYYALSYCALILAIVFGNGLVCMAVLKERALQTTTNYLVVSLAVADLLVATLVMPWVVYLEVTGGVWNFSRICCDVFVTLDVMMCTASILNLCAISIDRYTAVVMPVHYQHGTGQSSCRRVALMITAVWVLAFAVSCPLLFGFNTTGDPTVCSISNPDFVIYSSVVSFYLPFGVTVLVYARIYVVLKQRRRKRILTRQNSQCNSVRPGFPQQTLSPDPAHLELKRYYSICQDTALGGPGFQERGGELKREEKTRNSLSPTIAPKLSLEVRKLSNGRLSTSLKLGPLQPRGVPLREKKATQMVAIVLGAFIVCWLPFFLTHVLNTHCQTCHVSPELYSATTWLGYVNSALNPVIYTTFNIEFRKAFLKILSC
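Cells at 1500/well, incubated overnight, then treated with pinned compounds (dopamine as control) for 90 min at 37 degrees C. DiscoveRx reagent added for 30 - 60 minutes at room temperature; luminescence read.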
GLP1R ag: qHTS of GLP-1 Receptor Agonists; Glucagon-like peptide 1 receptor (Homo sapiens), P43220; HEK293 GLP-1R CRE-luciferase, luminescence, 4-6 h; cells express a hypersensitive GLP-1R form; Potency, µM (titrated, usually from 45.6 µM), for the others: at the top dose activation, usual class: activators; 380,000 tested, 0.007% active; AID 624172, 2012; also: potency is read from the fitted curve at half-maximal effect; % of control where 0% means no effect
ClpP mod: qHTS Assay for Activators of ClpP | ATP-dependent Clp protease proteolytic subunit (Bacillus subtilis (strain 168)), P80244 | Potency, µM (titrated, usually from 57.5 µM), for the others: top-dose activity change, negative = active | 340,000 tested, 1.9% active | purified B. subtilis ClpP, FRET peptide cleavage, 20 min; active = well fitted falling curve with a large enough effect; inconclusive = small, poorly fitted or top-dose-only effect; inactive = no such curve, though single readings can be large or run the other way; also: potency is read from the fitted curve at half-maximal effect; the source files actives as falling curves though it sought activators and does not explain the sign; nearly all actives have a fitted effect of over 65% in size
Target sequence (P80244 whole entry, looked up): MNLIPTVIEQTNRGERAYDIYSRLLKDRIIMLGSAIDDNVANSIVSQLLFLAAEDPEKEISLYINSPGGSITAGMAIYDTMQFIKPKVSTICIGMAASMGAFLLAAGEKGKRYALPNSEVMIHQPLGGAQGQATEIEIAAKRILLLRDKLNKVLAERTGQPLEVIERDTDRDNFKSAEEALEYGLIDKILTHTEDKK
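FRET quenching reversal measured ClpP activation: 10 microg/mL B. subtilis ClpP at pH 8 with the FRET-FV decapeptide, read at 430 nm after 320 nm excitation. The 20-min minus 0-min signal was scaled between DMSO/no-enzyme wells and ADEP (5.8 microM final).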
D3 antag: qHTS of D3 Dopamine Receptor Antagonist: qHTS. 360,000 tested, 2.5% active. D3R cells, DiscoveRx beta-arrestin luminescence, antagonist mode; stronger effect = lower value. max response, negative = inhibition, %. D(3) dopamine receptor (Homo sapiens), P35462; in the data active = max response below about -50%; inconclusive = no clear call, values can overlap the other calls; also: % is scaled to controls: 0 for no effect and ±100 for the full control effect
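Cells expressing the human receptor were seeded at 1500 cells/well, incubated overnight at 37 degrees C in 5% CO2, then exposed to library compounds with dopamine controls for 90 minutes at 37 degrees C before luminescent detection.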
GLP-1R inv ag: qHTS of GLP-1 Receptor Inverse Agonists (Inhibition Mode). Glucagon-like peptide 1 receptor (Homo sapiens), P43220. HEK293 GLP-1R CRE-luciferase, luminescence, 24 h; GLP-1R form is constitutively active. Potency, µM (highest dose often 38.3 µM), without a hit: at the highest dose activity change, negative = inhibition, actives largely listed as inhibitors. 410,000 tested, 1.6% active. AID 624417, 2012; also: potency is read from the fitted curve at half-maximal effect; % is scaled to controls: 0 for no effect and ±100 for the full control effect; nearly all actives have a fitted effect of over 55% in size
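GLP-1R inverse agonism mode: basal reporter luminescence in engineered HEK293 cells measured after one day of compound exposure at 37 deg C, with a 12 min room-temperature detection step.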
The depositor's hits bear a star; ? = inconclusive; nt = no result given; [ ] = remark or other dose. The list is not random: actives were taken first. Their share in the collection is about 5.7%. Unless noted, calls follow the shape of the dose curve; as a rule, active = well fitted curve in the direction sought with a large enough effect; inconclusive = small, poorly fitted or top-dose-only effect, or another doubt; inactive = no such curve, though single readings can be large; an effect the other way counts as inactive or inconclusive.

SMILES	GLP1R cytotox	D3 ag	GLP1R ag	ClpP mod	D3 antag	GLP-1R inv ag
N#Cc1nc(-c2ccco2)oc1NCc1ccc(F)cc1	-3%	-3	10%	8.9µM*	-15	9%
Clc1ccc2nc(CN3CCCCCC3)cn2c1	7%	-5	0%	-14%	-85*	8%
COc1cc2c(cc1OC)/C(=C/c1ccc(Br)cc1)C(=O)OC2	12%	-2	11%	-3%	-8	11µM*
COc1cccc(-n2ccnc2SCC(=O)Nc2nc3ccc(C)cc3s2)c1	8%	-9	-7%	-3%	nt	3%
COc1ccccc1CC(=O)NO	nt	nt	nt	0%	nt	nt
C[N+](=O)C1C(=O)Nc2ccccc21 (stereo not drawn)	nt	nt	nt	0%	nt	nt
CCc1cccc(NC(=O)c2coc(=O)c3ccccc23)c1	-18%	-2	-1%	11%	nt	?
COc1ccc2c(c1)C(=O)N1[C@H]3c4cc(OC)ccc4OC[C@@H]3[C@H](c3ccccc3)[C@]1(C)C(=O)N2	-1%	21	-1%	?	-4	?
CO[C@@H]1C[C@H](O[C@H]2[C@@H](C)[C@H](O[C@@H]3O[C@@H](C)C[C@@H](N(C)C)[C@@H]3OC(C)=O)[C@H](C)C[C@]3(CO3)C(=O)[C@H](C)[C@H](OC(C)=O)[C@H](C)[C@H](C)OC(=O)[C@@H]2C)O[C@H](C)[C@@H]1OC(C)=O	nt	nt	9%[19.8 µM]	nt	nt	nt
Cc1cc(Nc2cccc(C)c2C)n2cnnc2n1	-1%	-1	nt	0%	nt	2%
Nn1c(SCC(=O)Nc2ccccc2F)nc2ccccc2c1=O	-20%	40*	12%	-2%	35	7%
O=C(O)c1ccc(-n2c(-c3cc(C4CC4)[nH]n3)n[nH]c2=S)cc1	3%	-21	5%	nt	?	3%
Cc1cc(C(F)(F)F)c2c(=O)[nH]c(=O)n(Cc3ccccc3)c2n1	-2%	5	11%	0%	2	-3%
CC(C)c1ccc(-c2cc(C(=O)N3N=C(C(F)F)CC3(O)C(F)F)c3ccccc3n2)cc1 (stereo not drawn)	?	0	-23%	28µM*	-8	0%
COc1ccccc1C=NN=C(NN=Cc1ccccc1OC)NN=Cc1ccccc1OC	5µM*	7	-7%	-5%	-4	2.2µM*
Cc1cc(=O)[nH]c(SCC(=O)N2CCCC2)n1	1%	0	-7%	22µM*	7	4%
O=C(COc1ccccc1[N+](=O)[O-])N(Cc1ccco1)c1ccccn1	5%	21	nt	1%	nt	17%
Cc1ccc(C(=O)O)cc1NC(=S)NC(=O)C(c1ccccc1)c1ccccc1	13%	1	1%	0%	20	?
O=S(=O)(Cc1ccccc1)N1CCC(N2CCN(c3ccccc3)CC2)CC1	8%	69*	-5%	0%	?	0%
CCCN1CCN(c2ncnc3sc(C(=O)Nc4ccc(OC(F)(F)F)cc4)c(C)c23)CC1	-5%	-22	nt	1%	nt	10µM*
CCCOc1ccc(-c2nc(N3CCC(C)CC3)c3ccccc3n2)cc1	1%	2	nt	20µM*	nt	-3%
CCC(CC)NC(=O)COC(=O)CCC(=O)c1ccc(Cl)cc1	-5%	41*	1%	0%	13	17%
CCOC(=O)[C@H]1[C@H]2COc3ccc(Cl)cc3[C@@H]2N2C(=O)c3cc(F)c(F)cc3NC(=O)[C@@]12C	6%	-8	3%	-1%	-19	10µM*
CCN(CC)CCNC(=O)c1[nH]c2ccc(OCc3ccccc3)cc2c1C	?	-9	-4%	?	-86*	-3%
CC(=O)Oc1ccc(N2C(=O)c3cccc4c([N+](=O)[O-])ccc(c34)C2=O)cc1	11%	-14	-4%	1%	-100*	21%
SMILES	GLP1R cytotox	D3 ag	GLP1R ag	ClpP mod	D3 antag	GLP-1R inv ag
Cc1ccc(S(=O)(=O)N2CCN(C)CC2)cc1C	5%	-1	-2%	-1%	-2	6%
CSc1sccc1/C=N/NC(=O)c1ccncc1	1%	1	12%	55%	11	12%
Cn1cccc1/C=C(/C#N)C(N)=S	?	-18	5%	1%	-63*	2%
COc1ccc(Cn2c(SCc3ccc(C(=O)NCc4ccccc4F)cc3)nc3cccnc32)cc1	-2%	-4	nt	32µM*	nt	-13%
COc1ccc(S(=O)(=O)N2CCN(C(=O)CNC(=O)c3ccc4c(c3)OCO4)CC2)cc1	18%	4	-8%	28µM*	18	13%
O=C(NCc1ccccc1)c1onc(CSc2ccccc2)c1C(=O)NCC1CC1	0%	-17	-4%	1%	-8	3.5µM*
CCC(CC)C(=O)N(C)c1c(C)nc2c(OCc3cc(Cl)cc(Cl)c3)cccn12	-1%	-9	10%	-5%	?	11µM*
COC(=O)CN1C(c2ccccc2)=Nc2ccc(Cl)cc2C1c1ccccc1 (stereo not drawn)	-1%	-5	1%	-6%	-56*	?
COC(=O)c1c(NC(=O)CCCOc2ccccc2C)sc2c1CCC2	4%	-11	nt	?	nt	1%
CCc1nc2ccc(C(=O)NCCCN3CCCC3=O)cn2c1N(C)C(=O)COc1ccccc1	-2%	4	-4%	-4%	-5	17%
CC1CCCN(CCCNC(=O)c2cc(Sc3ccc(F)cc3)nc3ccccc23)C1 (stereo not drawn)	?	-41	nt	-8%	nt	12%
Cc1cc(C)cc(NC(=O)CN(c2cc(C(F)(F)F)ccc2Cl)S(=O)(=O)c2ccccc2)c1	1%	3	-2%	-1%	nt	-16%
COc1ccc(S(=O)(=O)N2CCC[C@H]2C(=O)NC2=NCCS2)cc1	3%	-6	-2%	1%	10	9%
CCc1sc(C(=O)NC2CCN(C)CC2)cc1Br	3%	7	-3%	-1%	-10	10µM*
CC(C(=O)NCc1ccccc1)n1ccc2cc(S(=O)(=O)N3CCCC3)ccc21 (stereo not drawn)	2%	8	nt	-6%	nt	-8%
